Out of some 320,000 compounds screened, about 1,300 (0.41%) were called active. About 3% were inconclusive and are not listed. How the calls were made is not given here. Only a sample is shown. Results with a measured potency or affinity are listed apart.

Usually inhibition stands for the change of the read-out against control, counted positive when it falls.

A short description of this assay: growth inhibition of non-replicating M. tuberculosis (AID 488890).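 Further: plate controls were DMSO cells for no effect and high antibiotic wells for full effect.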 The note with it: Mycobacterium tuberculosis non-replicating, at 25 µM, stronger effect = higher value.
For `COc1ccc(N2CCN(c3ccc(N)cc3C#N)CC2)cc1`, the inhibition is -1.74%.

Consider `N#Cc1cc(N)ccc1Sc1ccccc1`, for which the inhibition was determined as 9.77%.

Take `CS(=O)(=O)N(CC(=O)NCCC1=CCCCC1)c1ccc2c(c1)OCO2`: the inhibition was -1.16%. For `COc1ccc(-c2cc(C(=O)NCCN3CCOCC3)no2)cc1OC`, the inhibition was -10.1%. As for `Cc1ccc(C)c2sc(N3CCN(C(=O)c4ccc([N+](=O)[O-])o4)CC3)nc12`, the inhibition came to 77.8%. Take `Cc1ccc2sc(N3CCN(C(=O)c4ccc([N+](=O)[O-])o4)CC3)nc2c1C`: the inhibition was found to be 68.9%.

On to `O=C(c1ccccc1)N1CCN(c2nc3ccc([N+](=O)[O-])cc3s2)CC1`, for which the inhibition was 24.5%. The value for `CCCCC(=O)N1CCN(c2nc3ccc(F)cc3s2)CC1` was 50.8%; that for `Cc1ccc(OCCC(=O)OCC(=O)NCc2ccccc2)cc1` was 30.8%.

Consider `CC1(C(=O)CSc2ncn[nH]2)CCC(=O)O1` (stereo unspecified), for which the inhibition is -3.75%. For the compound `O=C(NC1CCCCC1)c1cc2ccccc2cc1O`, the inhibition is 30.4%. Take `O=C(NC1CC1)c1cc2ccccc2o1`: the inhibition came to 6.17%. Turning to `CC(NC(=O)Cn1cnnn1)C12CC3CC(CC(C3)C1)C2` (stereo unspecified), the inhibition is 2.51%.

Consider `CCn1cc(C(=O)NC(C)C2CC3CCC2C3)cn1` (stereo unspecified), for which the inhibition was 78.4%. For the compound `Cc1ccc(C2NC(=O)c3ccccc3O2)cc1` (stereo unspecified), the inhibition was found to be 9.75%. As for `COc1ccc(NS(=O)(=O)c2ccc(N3CCCCC3)c(NC(=O)C(C)NC(N)=O)c2)cc1` (stereo unspecified), the inhibition is 17.6%. With `CC/C(=N\NS(=O)(=O)c1ccc(C)cc1)c1ccco1`, the inhibition was -13.4%. With `COc1ccccc1OCCCCN1CCCCC1`, the inhibition stood at 7.51%.

As to `COc1ccccc1OCCOCCN1CCCC1`, the inhibition is -3.17%. To `COc1ccc(CC(=O)NC(C)(C)C)cc1S(=O)(=O)N1CCOCC1` belongs -3.56%; to `O=C(c1ccc([N+](=O)[O-])o1)N1CCOCC1`, 15.5%; to `O=C(c1ccccc1)N1CCN(C(=O)c2cc3ccccc3o2)CC1`, -6.53%.

For `CC(=O)N1CCN(C(=O)c2cc3ccccc3o2)CC1`, the inhibition was determined as 2.82%. The value for `O=C(c1ccc([N+](=O)[O-])cc1)N1CCc2ccccc2C1` was 39.6%; that for `O=C(c1ccccc1[N+](=O)[O-])N1CCc2ccccc2C1` was -4.71%; that for `COc1cc2c(cc1OC)CN(C(=O)c1ccc(OC)c([N+](=O)[O-])c1)CC2` was 2.12%. As for `O=C(c1ccc([N+](=O)[O-])o1)N1CCCCCC1`, the inhibition was 56.6%. Consider `COc1cc2c(cc1OC)CN(C(=O)c1ccc(Br)o1)CC2`, for which the inhibition is -1.97%.

For the compound `O=C(COC(=O)c1cncc(Br)c1)NCC1CCCO1` (stereo unspecified), the inhibition is 4.18%.

In the case of `N#Cc1ccc(S(=O)(=O)N2CCC(C(=O)Nc3cccc(C(=O)NC4CC4)c3)CC2)cc1`, the inhibition worked out at 4.79%. As to `COC(=O)C1=C(C)N(C(C)C)C(=O)C1(NC(=O)C1CCCCC1)C(F)(F)F` (stereo unspecified), the inhibition stood at 7.64%. Take `CCOc1ccc(C(NC(=O)CC)c2c(O)ccc3ccccc23)cc1` (stereo unspecified): the inhibition was determined as 22.7%. To `COc1ccc(N2CCOCC2)c(NC(=O)c2cccs2)c1` belongs -2.48%; to `CN1C[C@H](C(=O)NC2(C)OC3(O)[C@@H]4CCCN4C(=O)[C@H](Cc4ccccc4)N3C2=O)CC2c3cccc4[nH]cc(c34)C[C@H]21` (stereo partly specified), 12.4%. For the compound `CC1CCC(NC(=O)C2CC(O)CN2S(=O)(=O)c2ccc([N+](=O)[O-])cc2)CC1` (stereo unspecified), the inhibition came to 11.1%. For `O=C(Nc1ccccc1N1CCOCC1)c1ccc2ccccc2n1`, the inhibition is 32.1%. To `CSCCC(NC(=O)c1ccco1)C(=O)N1CCC(C(N)=O)CC1` (stereo unspecified) belongs -11.5%. For the compound `COc1ccc(NC(=O)CN(C)C(=O)c2ccc3ccccc3n2)cc1`, the inhibition is -6.38%. As for `O=C(Nc1cc(Cl)ncn1)c1ccccc1`, the inhibition worked out at 5.29%.

On to `CCN(CC(=O)Nc1cccc(OC)c1)CC(=O)Nc1ccc(C)cc1Cl`, for which the inhibition worked out at 13.4%.

Regarding `O=C(Nc1ccc(Cl)cc1)C1CCCCN1S(=O)(=O)c1ccccc1` (stereo unspecified), the inhibition worked out at 10.3%. In the case of `Cc1cc(C)c(C)c(OCC(=O)O/N=C(\N)c2ccccn2)c1`, the inhibition stood at 13%. In the case of `CCOC(=O)c1cccc(-n2cccc2/C=C2\NC(=O)N(CC(=O)O)C2=O)c1`, the inhibition was -4.64%. Turning to `CC(NC(=O)C1CCC(CNS(=O)(=O)c2ccccc2)CC1)c1ccc2c(c1)OCCO2` (stereo unspecified), the inhibition came to 0.52%. For `CC(=O)Nc1ccccc1Sc1ccccc1`, the inhibition is -2.8%. Regarding `N#CCC(CNc1ncc(C(F)(F)F)cc1Cl)OC(=O)c1ccc(Cl)cc1` (stereo unspecified), the inhibition was 27%. As for `CN(Cc1ccccc1)C(=O)c1ccco1`, the inhibition was determined as 14.6%. With `CC(C)(C)N(Cc1ccccc1)C(=O)COC(=O)c1ccc([N+](=O)[O-])o1`, the inhibition was 4%.

For `Cc1cc(NC(=O)CSc2nncn2N)no1`, the inhibition was -18%.

With `COC(=O)Cc1cc(=O)[nH]c(Nc2nc3ccccc3o2)n1`, the inhibition was found to be 69%. Take `COCc1cc(=O)[nH]c(Nc2nc3ccc(C)cc3o2)n1`: the inhibition was -3.8%. The value for `COc1cc(C(=O)NCCCNc2nc3c(C)cc(C)cc3cc2C#N)cc(OC)c1OC` was 40.9%.

For `Cc1[nH]n(-c2ccccc2)c(=O)c1N=Nc1cccc(Cl)c1`, the inhibition is 1.75%. In the case of `Cc1[nH]n(-c2ccccc2)c(=O)c1N=Nc1ccc(Cl)cc1`, the inhibition turned out to be 22%. The value for `COc1ccc(OC)c(C(=O)COC(=O)c2ccccc2O)c1` was 51.8%.

As to `COc1ccccc1C(=O)COC(=O)c1ccccc1O`, the inhibition was 26.5%. For `COc1ccc(/C=N/NC(=O)c2c(Br)cnn2C)c2ccccc12`, the inhibition stood at 8.73%. The value for `Cc1cccc(CCNC(=O)Cn2ncc3c([nH]c4ccccc43)c2=O)c1` was 3.21%; that for `COc1ccc(NC(=O)CNC(=O)C23CC4CC(CC(C4)C2)C3)c(OC)c1` was 7.13%; that for `COc1ccc(C(=O)NNC(=O)C23CC4CC(CC(C4)C2)C3)c(OC)c1` was 1.7%. On to `Cc1cc(C)c2sc(N(CCCN(C)C)C(=O)CN3C(=O)c4ccccc4C3=O)nc2c1`, for which the inhibition turned out to be 16.6%. As to `COc1cccc(NC(=O)C2C3C=CC(O3)C2C(=O)NCc2cccnc2)c1` (stereo unspecified), the inhibition worked out at 7.86%. To `Cc1nc2ccc(NC(=O)c3ccc([N+](=O)[O-])cc3)cc2s1` belongs 41.2%; to `Cc1nc2ccc(NC(=O)c3ccc(Cl)c([N+](=O)[O-])c3)cc2s1`, -1.87%; to `COc1cc(-c2c(C#N)c(N)nc3c2c(C)nn3-c2ccc(C)c(C)c2)cc(OC)c1OC`, 20.3%. The value for `COc1ccccc1Nc1c([N+](=O)[O-])cncc1[N+](=O)[O-]` was 55.7%; that for `Cc1ccccc1Nc1c([N+](=O)[O-])cncc1[N+](=O)[O-]` was 76%. For the compound `CCN(CC(=O)NCc1ccc(F)cc1)C(=O)c1ccc2c(c1)OCO2`, the inhibition is -2%. Take `COc1ccc(C(=O)N2CCN(C)C(=O)[C@@H]2C)cc1OC1CCN(C(C)C)CC1`: the inhibition is -16.1%. `CCn1c(O)c(C=NC2CCCC2)sc1=S`: the inhibition was -4.02%. On to `Oc1ccc(C=NC2CCCCC2)c(O)c1`, for which the inhibition was -6.4%.

The record behind these values is PubChem BioAssay AID488890 (Southern Research Specialized Biocontainment Screening …, 2010).
